Data as given in PubChem BioAssay (Tox21).
Results filed as inconclusive are left out. Active and inactive are the calls of the source. Unless noted, calls follow the shape of the full dose curve.

Assays:
[1] = molecular target: Gonadotropin-releasing hormone receptor (Homo sapiens) (UniProt P30968); assay: Human gonadotropin-releasing hormone receptor (GnRHR) small molecule agonists, calcium flux assay in GnRHR-HEK293 cells (AID 1920063); also: nearly all actives have a fitted effect of over 35% in size
Chain of Gonadotropin-releasing hormone receptor (Homo sapiens) (P30968 whole entry, looked up): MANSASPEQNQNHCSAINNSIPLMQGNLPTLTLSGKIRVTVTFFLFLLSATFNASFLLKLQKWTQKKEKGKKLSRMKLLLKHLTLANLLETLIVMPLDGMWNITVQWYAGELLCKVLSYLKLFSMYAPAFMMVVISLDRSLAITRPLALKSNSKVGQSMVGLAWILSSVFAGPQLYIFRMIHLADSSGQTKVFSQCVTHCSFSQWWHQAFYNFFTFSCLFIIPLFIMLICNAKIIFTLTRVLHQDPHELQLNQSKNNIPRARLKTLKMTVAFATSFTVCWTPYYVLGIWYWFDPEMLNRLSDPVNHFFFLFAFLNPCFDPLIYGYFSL
Method in brief: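 Tox21-format agonist screen using human GnRHR-expressing HEK293 cells and a fluorescent calcium dye; kinetic 3-min fluorescence reading after compound addition, 15-point concentration series run in triplicate.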

[2] = molecular target: KiSS-1 receptor (Homo sapiens) (UniProt Q969F8); assay: Human kisspeptin (KISS1R) small molecule agonists, calcium flux assay in KISS1R-HEK293 cells (AID 1920064; active = well fitted activation curve with a large enough effect in the repeat runs)
Chain of KiSS-1 receptor (Homo sapiens) (Q969F8 whole entry, looked up): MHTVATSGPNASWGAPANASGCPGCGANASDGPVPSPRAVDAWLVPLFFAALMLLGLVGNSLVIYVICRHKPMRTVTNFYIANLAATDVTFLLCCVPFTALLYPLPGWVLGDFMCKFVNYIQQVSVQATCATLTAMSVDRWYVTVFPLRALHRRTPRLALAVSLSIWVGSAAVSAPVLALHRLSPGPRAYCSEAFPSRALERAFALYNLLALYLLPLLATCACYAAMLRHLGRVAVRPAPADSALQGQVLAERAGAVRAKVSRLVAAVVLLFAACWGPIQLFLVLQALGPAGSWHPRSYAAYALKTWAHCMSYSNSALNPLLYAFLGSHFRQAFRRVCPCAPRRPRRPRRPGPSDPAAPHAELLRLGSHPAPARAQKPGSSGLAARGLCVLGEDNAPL
Method in brief: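 Intracellular calcium mobilization in KISS1R-HEK293 cells was recorded by fluorescence (Ex/Em 480/540) for 3 min following compound addition to cells pre-loaded 1 h with calcium dye.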

[3] = G protein-coupled receptor (GPCR) small molecule agonists, calcium flux assay: HEK293 wild type cell line counter screen (AID 1920065)
Method in brief: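 In this agonist-mode screen, ATP is the positive control and DMSO the vehicle. Cells grow 18 h before a 1 h dye incubation at 37 C; signal is taken at Ex/Em 480/540 over 3 min.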

[4] = p53 small molecule agonists, cell-based qHTS assay with human liver microsomes (AID 1963577)
Method in brief: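 p53RE-bla cells, 4,000/well, compound added after 5 h, with human liver microsomes 0.5 mg/mL and NADPH 0.5 mg/mL final; 16 h at 37 C, then LiveBLAzer 2 h RT, fluorescence.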

[5] = p53 small molecule agonists, cell-based qHTS assay with rat liver microsomes (AID 1963578)
Method in brief: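 p53RE-bla cells, 4,000/well, pre-incubated 5 h, then given compounds plus rat liver microsomes (0.5 mg/mL final) and NADPH (0.5 mg/mL final). Incubation 16 h at 37 C; beta-lactamase reporter read by LiveBLAzer fluorescence after 2 h at room temperature.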

[6] = p53 small molecule agonists, cell-based qHTS assay with human liver microsomes: qHTS cell viability counter screen (AID 1963579); also: nearly all actives have a fitted effect of over 45% in size
Method in brief: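 p53RE-bla cells, 4,000/well, dosed 5 hours after plating, with human liver microsomes (0.5 mg/mL final) plus NADPH (0.5 mg/mL final), 16 hours at 37 C. Viability read as CellTiter-Glo luminescence after 30 min at room temperature.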

[7] = p53 small molecule agonists, cell-based qHTS assay with rat liver microsomes: qHTS cell viability counter screen (AID 1963580); also: nearly all actives have a fitted effect of over 45% in size
Method in brief: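 In HCT-116 cells carrying a p53 response element-bla reporter, compounds were metabolically activated in situ by rat liver microsomes with NADPH over 16 h. Cell ATP content then served as the cytotoxicity measure.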

[8] = p53 small molecule agonists, cell-based qHTS assay: qHTS cell viability counter screen (AID 1963581); also: nearly all actives have a fitted effect of over 45% in size
Method in brief: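 Compounds are pinned onto HCT-116 p53RE-bla cells and left 16 h at 37 C. Following the reporter FRET read, ATP is quantified by CellTiter-Glo luminescence after 30 min at room temperature.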

[9] = p53 small molecule agonists, cell-based qHTS assay (AID 1963582; active = well fitted activation curve with a large enough effect in the signal ratio in the repeat runs, not every such curve was filed as active; the % refers to the signal ratio)
Method in brief: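 Agonist activity was scored from beta-lactamase FRET fluorescence in p53RE-bla cells treated 16 h at 37 C with compounds in DMSO, substrate incubation being 2 h at room temperature.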

[10] = molecular target: 5-hydroxytryptamine receptor 2A (Homo sapiens) (UniProt P28223); assay: 5-hydroxytryptamine receptor 2A (HTR2A) small molecule antagonists, cell-based qHTS assay (AID 1963586); also: nearly all actives have a fitted effect of over 45% in size
Chain of 5-hydroxytryptamine receptor 2A (Homo sapiens) (P28223 whole entry, looked up): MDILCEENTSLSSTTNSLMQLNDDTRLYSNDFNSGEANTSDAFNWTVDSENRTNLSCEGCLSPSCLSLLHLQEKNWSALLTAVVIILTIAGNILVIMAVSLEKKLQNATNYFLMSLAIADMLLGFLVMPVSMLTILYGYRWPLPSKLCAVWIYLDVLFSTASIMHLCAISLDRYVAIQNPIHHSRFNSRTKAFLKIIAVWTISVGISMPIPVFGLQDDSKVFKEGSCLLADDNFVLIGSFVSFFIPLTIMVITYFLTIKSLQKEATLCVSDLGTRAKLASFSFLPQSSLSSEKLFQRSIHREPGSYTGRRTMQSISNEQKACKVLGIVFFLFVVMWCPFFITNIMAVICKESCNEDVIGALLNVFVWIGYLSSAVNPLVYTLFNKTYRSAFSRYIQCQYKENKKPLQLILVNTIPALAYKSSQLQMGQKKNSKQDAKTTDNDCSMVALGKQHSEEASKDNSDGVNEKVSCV
Method in brief: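 Antagonist-mode intracellular calcium assay: DOI (4 nM) added after 5 min compound pre-incubation at room temperature to dye-loaded HTR2A-CHO cells. Fluorescence followed for 3 min, sampled every second.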

[11] = molecular target: 5-hydroxytryptamine receptor 2A (Homo sapiens) (UniProt P28223); assay: 5-hydroxytryptamine receptor 2A (HTR2A) small molecule agonists, cell-based qHTS assay (AID 1963587); also: nearly all actives have a fitted effect of over 30% in size
Method in brief: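 HTR2A-CHO cells, plated 18 h at 37 C/5% CO2, dye-loaded 1 h at 37 C; compounds in DMSO added by pin tool (agonist mode). Intracellular calcium flux read as kinetic fluorescence on FDSS over 2 min at 1 s intervals.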

[12] = molecular target: Muscarinic acetylcholine receptor M1 (Homo sapiens) (UniProt P11229); assay: Cholinergic receptor muscarinic 1 (CHRM1) small molecule antagonists, cell-based qHTS assay (AID 1963588); also: nearly all actives have a fitted effect of over 40% in size
Chain of Muscarinic acetylcholine receptor M1 (Homo sapiens) (P11229 whole entry, looked up): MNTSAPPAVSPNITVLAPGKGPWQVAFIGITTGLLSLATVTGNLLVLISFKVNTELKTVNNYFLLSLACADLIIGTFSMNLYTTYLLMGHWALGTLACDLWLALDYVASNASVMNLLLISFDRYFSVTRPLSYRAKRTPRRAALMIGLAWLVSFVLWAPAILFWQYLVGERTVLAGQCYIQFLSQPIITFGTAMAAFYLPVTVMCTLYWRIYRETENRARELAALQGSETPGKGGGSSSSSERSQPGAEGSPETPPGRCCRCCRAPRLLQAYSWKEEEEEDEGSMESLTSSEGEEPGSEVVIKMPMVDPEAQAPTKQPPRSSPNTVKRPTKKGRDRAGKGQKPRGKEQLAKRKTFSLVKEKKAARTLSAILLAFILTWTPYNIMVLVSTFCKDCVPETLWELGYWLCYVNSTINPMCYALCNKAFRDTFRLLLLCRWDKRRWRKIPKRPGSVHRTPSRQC
Method in brief: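 CHRM1-CHO calcium-flux assay, antagonist mode. Cells were seeded 18 h, dye-loaded 1 h at 37 C and given compound for 5 min at RT, then acetylcholine was added at 50nM. FDSS fluorescence was read 3 min; 15 concentrations, three runs.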

[13] = molecular target: Muscarinic acetylcholine receptor M1 (Homo sapiens) (UniProt P11229); assay: Cholinergic receptor muscarinic 1 (CHRM1) small molecule agonists, cell-based qHTS assay (AID 1963589); also: nearly all actives have a fitted effect of over 35% in size
Method in brief: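 Stable CHRM1-CHO cells (human receptor) were incubated 18 h, dye-loaded for 1 h at 37 C and exposed to test compounds for agonist activity, with calcium-dependent fluorescence followed kinetically.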

[14] = cAMP Responsive Elements (CRE) small molecule agonists, cell-based qHTS assay (AID 1963590)
Method in brief: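 FRET-based beta-lactamase readout (LiveBLAzer B/G, 2 h RT) quantified CRE activation in HEK 293T CRE-bla cells after 3 h treatment with DMSO-dissolved compounds.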

[15] = cAMP Responsive Elements (CRE) small molecule antagonists, cell-based qHTS assay (AID 1963591; active = well fitted inhibition curve with a large enough effect in the signal ratio in the repeat runs, not every such curve was filed as active; the % refers to the signal ratio)
Method in brief: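 qHTS in CRE-bla HEK 293T cells: compound in DMSO, then 0.25 uM NKH477 (final), 3 h at 37 °C/5% CO2; beta-lactamase FRET read-out after 2 h substrate incubation.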

[16] = molecular target: Beta-2 adrenergic receptor (Homo sapiens) (UniProt P07550); assay: Adrenergic beta2 receptor (ADRB2) small molecule antagonists, cell-based qHTS assay (AID 1963592); also: series mostly up to about 92 µM; nearly all actives have a fitted effect of over 50% in size
Chain of Beta-2 adrenergic receptor (Homo sapiens) (P07550 whole entry, looked up): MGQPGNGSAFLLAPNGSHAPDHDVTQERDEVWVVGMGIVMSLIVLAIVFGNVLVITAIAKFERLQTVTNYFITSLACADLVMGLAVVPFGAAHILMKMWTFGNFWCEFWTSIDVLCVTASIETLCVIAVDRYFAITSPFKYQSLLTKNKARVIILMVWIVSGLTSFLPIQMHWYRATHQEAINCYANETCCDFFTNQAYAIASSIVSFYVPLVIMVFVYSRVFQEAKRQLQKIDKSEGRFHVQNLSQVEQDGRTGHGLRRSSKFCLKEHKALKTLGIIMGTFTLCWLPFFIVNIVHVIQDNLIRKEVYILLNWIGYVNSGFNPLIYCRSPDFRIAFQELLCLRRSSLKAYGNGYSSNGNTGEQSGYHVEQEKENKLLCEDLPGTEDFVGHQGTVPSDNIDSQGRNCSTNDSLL
Method in brief: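 Cells (CHO, stable ADRB2 overexpression) incubated 18-20hr at 37C; compounds added from DMSO; agonist mix (1nM isoproterenol, 100uM IBMX, 25uM Ro-20-1724) added; 0.5hr RT; d2-cAMP and anti-cAMP-cryptate added; 1hr RT; 665/615 nm read.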

[17] = molecular target: D(2) dopamine receptor (Homo sapiens) (UniProt P14416); assay: Dopamine D2 receptor (DRD2) small molecule agonists, cell-based qHTS assay (AID 1963594); also: nearly all actives have a fitted effect of over 35% in size
Chain of D(2) dopamine receptor (Homo sapiens) (P14416 whole entry, looked up): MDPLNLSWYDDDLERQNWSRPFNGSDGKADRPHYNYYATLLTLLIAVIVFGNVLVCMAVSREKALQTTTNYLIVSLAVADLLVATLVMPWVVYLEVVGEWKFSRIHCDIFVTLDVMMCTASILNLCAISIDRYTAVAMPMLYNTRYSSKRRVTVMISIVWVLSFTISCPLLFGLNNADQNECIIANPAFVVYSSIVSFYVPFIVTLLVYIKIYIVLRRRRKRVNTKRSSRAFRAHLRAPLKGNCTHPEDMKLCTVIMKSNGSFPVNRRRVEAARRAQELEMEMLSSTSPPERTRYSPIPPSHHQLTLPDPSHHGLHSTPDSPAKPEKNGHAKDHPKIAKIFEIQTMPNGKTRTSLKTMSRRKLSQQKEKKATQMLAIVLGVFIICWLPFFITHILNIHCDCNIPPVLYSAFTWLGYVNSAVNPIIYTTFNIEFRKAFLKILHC
Method in brief: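 HEK293 cells stably expressing DRD2 were cultured 24 h at 37 C, then given Ro20-1724 (0.1 mM final) and compounds for 10 min at room temperature. NKH477 (200nM) was then added for 30 min. cAMP was read by HTRF.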

[18] = molecular target: D(2) dopamine receptor (Homo sapiens) (UniProt P14416); assay: Dopamine D2 receptor (DRD2) small molecule antagonists, cell-based qHTS assay (AID 1963595; active = well fitted inhibition curve with a large enough effect in the signal ratio in the repeat runs, with a control signal flat; the % refers to the signal ratio)
Method in brief: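 DRD2-HEK293; 0.1 mM Ro20-1724; cpd 10 min RT; NKH477 200 nM + quinpirole 12 nM, 30 min RT; HTRF cAMP (cAMP-d2/anti-cAMP cryptate), 665/620 nm ratio after 1 h.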

[19] = molecular target: Beta-2 adrenergic receptor (Homo sapiens) (UniProt P07550); assay: Adrenergic beta2 receptor (ADRB2) small molecule agonists, cell-based qHTS assay (AID 1963593);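 also: CHO cells stably overexpressing human ADRB2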
Method in brief: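 CHO cells stably over-expressing ADRB2 were plated overnight at 37C, then dosed with compounds plus a stimulation mix containing 100uM IBMX and 25uM Ro-20-1724 for 0.5hr at room temperature. cAMP was measured by HTRF competition, 1hr.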
% is scaled to controls: 0 for no effect and ±100 for the full control effect.

CC(C)CCOC(=O)c1ccccc1
inactive: Potency [1] | Potency [2] | Potency [3] | Potency [4] | Potency [5] | Potency [6] | Potency [7] | Potency [8] | Potency [9] | Potency [10] | Potency [11] | Potency [12] | Potency [13] | Potency [14] | Potency [15] | Potency [16] | Potency [17] | Potency [18]

O=c1cccc[nH]1
inactive: Potency [1] | Potency [2] | Potency [3] | Potency [4] | Potency [5] | Potency [6] | Potency [7] | Potency [8] | Potency [9] | Potency [10] | Potency [11] | Potency [12] | Potency [13] | Potency [14] | Potency [15] | Potency [16] | Potency [19] | Potency [17] | Potency [18]

CC(C)(C)CC(C)(C)c1ccc(Nc2ccc(C(C)(C)CC(C)(C)C)cc2)cc1
inactive: activity change [1] 0.129% [at 5.22 µM, active compounds read high] | activation [2] 0.255% [at 6.97 µM] | activation [3] -0.517% [at 5.23 µM] | activation [4] -1.73% [at 5.99 µM] | activation [5] -0.0551% [at 5.99 µM] | activity change, negative = cytotoxicity [6] -1.28% [at 5.99 µM] | activity change, negative = cytotoxicity [7] -9.33% [at 5.99 µM] | activity change, negative = cytotoxicity [8] 0.663% [at 5.99 µM] | activation [9] 4.39% [at 5.99 µM] | activity, negative = inhibition [10] -0.349% [at 5.62 µM] | activation [11] 5.4% [at 7.02 µM] | activity, negative = inhibition [12] -10.6% [at 5.58 µM] | activation [14] -1.83% [at 8.39 µM] | activity change, negative = inhibition [15] -1.43% [at 8.39 µM] | activity change, negative = inhibition [16] -0.838% [at 8.39 µM] | activation [19] 6.6% [at 8.39 µM] | activation [17] 1.28% [at 8.39 µM] | activity change, negative = inhibition [18] -0.278% [at 8.38 µM]

C/C(Cl)=C/CCl
inactive: Potency [1] | Potency [2] | Potency [3] | Potency [4] | Potency [5] | Potency [6] | Potency [7] | Potency [8] | Potency [9] | Potency [10] | Potency [11] | Potency [12] | Potency [13] | Potency [14] | Potency [15] | Potency [16] | Potency [17] | Potency [18]

Cc1cc(C)c(C(=O)O)c(C)c1
inactive: Potency [1] | Potency [2] | Potency [3] | Potency [4] | Potency [5] | Potency [6] | Potency [7] | Potency [8] | Potency [9] | Potency [10] | Potency [11] | Potency [12] | Potency [13] | Potency [15] | Potency [16] | Potency [19] | Potency [17] | Potency [18]

CCn1c2ccccc2c2ccccc21
inactive: Potency [1] | Potency [2] | Potency [3] | Potency [4] | Potency [5] | Potency [6] | Potency [7] | Potency [8] | Potency [9] | Potency [10] | Potency [11] | Potency [12] | Potency [13] | Potency [14] | Potency [16] | Potency [17] | Potency [18]

CCOC(=O)[C@H](CCc1ccccc1)N[C@@H](C)C(=O)N1C(=O)N(C)C[C@H]1C(=O)O
inactive: Potency [1] | Potency [2] | Potency [3] | Potency [4] | Potency [5] | Potency [6] | Potency [7] | Potency [8] | Potency [9] | Potency [10] | Potency [11] | Potency [12] | Potency [13] | Potency [14] | Potency [15] | Potency [16] | Potency [18]
